The text below walks through data of paper doi:10.1101/2024.03.05.583629.

In this experiment the target is pT7_6His-AlfaTag-HOXD13 (human, UniProt P35453 263-343). Description: PADIT-seq. The settings on record: dsDNA, one strand shown.
pT7_6His-AlfaTag-HOXD13, sequence (P35453 263-343): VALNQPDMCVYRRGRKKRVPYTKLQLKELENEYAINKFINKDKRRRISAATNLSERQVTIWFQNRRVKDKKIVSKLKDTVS
Sequence “CTCGAGGATATCAAGATCTGGCCTCGGCGTATTAAAAGGAACCTCTAGCTAGCCGACTCACTATAGGGATAATCGCCCTGAGCAAAGACC” yielded a binding signal of 2.14 ± 0.0726 log2FC.
In turn, “CTCGAGGATATCAAGATCTGGCCTCGGCGTTTTATTAGGAACCTCTAGCTAGCCGACTCACTATAGGGATAATCGCCCTGAGCAAAGACC” came in with a binding signal of 3.19 ± 0.0762 log2FC.
To “CTCGAGGATATCAAGATCTGGCCTCGGCTTTTTAGCAGGAACCTCTAGCTAGCCGACTCACTATAGGGATAATCGCCCTGAGCAAAGACC” belongs 0.699 ± 0.0959 log2FC; to “CTCGAGGATATCAAGATCTGGCCTCGGCATTTTATTAGGAACCTCTAGCTAGCCGACTCACTATAGGGATAATCGCCCTGAGCAAAGACC”, 3.28 ± 0.0692 log2FC.
To “CTCGAGGATATCAAGATCTGGCCTCGGCCGGTTAAAAGGAACCTCTAGCTAGCCGACTCACTATAGGGATAATCGCCCTGAGCAAAGACC” belongs 0.716 ± 0.0773 log2FC; to “CTCGAGGATATCAAGATCTGGCCTCGGCGTTTTAAGCGGAACCTCTAGCTAGCCGACTCACTATAGGGATAATCGCCCTGAGCAAAGACC”, 0.144 ± 0.109 log2FC.
“CTCGAGGATATCAAGATCTGGCCTCGGCCACTTAAAAGGAACCTCTAGCTAGCCGACTCACTATAGGGATAATCGCCCTGAGCAAAGACC” returned a binding signal of 1.17 ± 0.0931 log2FC.
“CTCGAGGATATCAAGATCTGGCCTCGGCCGGGTAAAAGGAACCTCTAGCTAGCCGACTCACTATAGGGATAATCGCCCTGAGCAAAGACC” had a binding signal of -0.304 ± 0.0906 log2FC.
“CTCGAGGATATCAAGATCTGGCCTCGGCGTTTTACACGGAACCTCTAGCTAGCCGACTCACTATAGGGATAATCGCCCTGAGCAAAGACC”: the binding signal was determined as 2.15 ± 0.0769 log2FC.
Regarding “CTCGAGGATATCAAGATCTGGCCTCGGCAGCATAAAAGGAACCTCTAGCTAGCCGACTCACTATAGGGATAATCGCCCTGAGCAAAGACC”, the binding signal turned out to be 0.863 ± 0.103 log2FC.
The sequence “CTCGAGGATATCAAGATCTGGCCTCGGCTGTCCACGCGGAACCTCTAGCTAGCCGACTCACTATAGGGATAATCGCCCTGAGCAAAGACC” returned a binding signal of -0.737 ± 0.124 log2FC.
Turning to “CTCGAGGATATCAAGATCTGGCCTCGGCTTGTTAAAAGGAACCTCTAGCTAGCCGACTCACTATAGGGATAATCGCCCTGAGCAAAGACC”, the binding signal was determined as 3.01 ± 0.0792 log2FC.
